Screening results from PubChem BioAssay.
Rows were chosen to be rich in hits. Some 3.7% of all compounds tested hit in one or more screens of this group.
GLP-1R inv ag: qHTS of GLP-1 Receptor Inverse Agonists (Inhibition Mode). AID 624417, 2012. HEK293 GLP-1R CRE-luciferase, luminescence, 24 h; GLP-1R form is constitutively active. 410,000 tested, 1.6% active. Glucagon-like peptide 1 receptor (Homo sapiens), P43220. Potency, µM (titrated, usually from 38.3 µM), most hits filed as inhibitors; further: nearly all actives have a fitted effect of over 55% in size
Target sequence (P43220 whole entry, looked up): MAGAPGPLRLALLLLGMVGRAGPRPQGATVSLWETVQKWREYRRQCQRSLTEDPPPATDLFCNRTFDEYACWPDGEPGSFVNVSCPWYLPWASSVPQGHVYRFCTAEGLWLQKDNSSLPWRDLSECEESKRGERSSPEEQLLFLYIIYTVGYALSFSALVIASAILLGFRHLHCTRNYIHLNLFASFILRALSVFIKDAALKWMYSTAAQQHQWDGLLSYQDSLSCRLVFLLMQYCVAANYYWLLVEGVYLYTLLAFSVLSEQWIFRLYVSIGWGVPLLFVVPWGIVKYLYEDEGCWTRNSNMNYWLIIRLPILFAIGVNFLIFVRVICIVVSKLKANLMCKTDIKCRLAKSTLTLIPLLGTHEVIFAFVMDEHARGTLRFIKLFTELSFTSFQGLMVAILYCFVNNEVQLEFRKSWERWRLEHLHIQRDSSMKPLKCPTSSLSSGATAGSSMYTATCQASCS
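Luminescence readout: a drop in cAMP-driven luciferase signal flags inverse agonism at a constitutively active GLP-1R stably expressed in HEK293. Compound exposure lasted 24 hr at 37 deg C, 5% CO2.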
GLP1R ag: qHTS of GLP-1 Receptor Agonists | 380,000 tested, 0.007% active | AID 624172, 2012 | Potency, µM (top dose mostly 45.6 µM), actives largely listed as activators | Glucagon-like peptide 1 receptor (Homo sapiens), P43220 | HEK293 GLP-1R CRE-luciferase, luminescence, 4-6 h; cells express a hypersensitive GLP-1R form
ATXN2 expr inh: Primary qHTS for Inhibitors of ATXN expression; HEK-293 ATXN2-luciferase reporter, luminescence, 24 h; Potency, µM (doses to about 57 µM), hits mostly inhibitors; 360,000 tested, 0.72% active; AID 1745845, 2022; further: nearly all actives have a fitted effect of over 55% in size
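ATXN2-luciferase reporter cells (luciferase flanked by upstream and downstream ATXN2 gene portions) were treated 24 h at 37 °C with compounds at up to 57 uM. SteadyGlo luminescence gave expression; GF-AFC fluorescence gave viability.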
TGFb SMAD3 inh: qHTS for Inhibitors of TGF-b; AID 588855, 2011; HepG2 CAGA-GFP TGF-b/SMAD3 reporter, GFP fluorescence, 18 h; TGF-beta stimulated, 500 pg/mL final; Potency, µM (series often up to 46.1 µM), hits mostly inhibitors; 410,000 tested, 1.2% active; further: nearly all actives have a fitted effect of over 65% in size
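Inhibition was scored as loss of TGF-beta-induced (500 pg/mL final, 18 hours, 37 degrees C) GFP in HEPG2 cells carrying a CAGA-GFP reporter, in DMEM with 1% FBS. Well GFP was summed per cell; Activity was normalised to unstimulated and stimulated DMSO wells, then concentration-response fitting.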
HepG2 tox: qHTS for Inhibitors of TGF-b: Cytotox Counterscreen | HepG2 CAGA-GFP viability, ATP luminescence, 18 h | Potency, µM (doses to about 46.1 µM), most hits filed as cytotoxic | 410,000 tested, 0.76% active
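HepG2 CAGA-GFP cells (1000/well, DMEM with 1% FBS) received compound, then TGF-beta at 500 pg/mL final, and were incubated 18 hours at 37 degrees C. Viability was read by CellTiter-Glo luminescence. Media-only wells were set as complete cell-killing and DMSO as no toxicity.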
S2 tox: Viability Counterscreen for Primary qHTS for Inhibitors of ATXN expression; AID 651635, 2014; S2 cells (HEK-293 line with an ATXN2-luciferase reporter) viability, CellTiter-Fluor protease fluorescence, 24 h; Potency, µM (top dose mostly 56.7 µM), most hits filed as cytotoxic; 400,000 tested, 0.49% active; further: nearly all actives have a fitted effect of over 40% in size
Numbers stand for hits; ! = a repeat was not active. The call rests on the fitted dose curve; in most records, active means well fitted curve in the direction sought with a large enough effect; inconclusive means small, poorly fitted or top-dose-only effect, or another doubt; inactive means no such curve, though single readings can be large; an effect the other way counts as inactive or inconclusive.

Screening CCn1ccnc1CN1CCCC(C(=O)c2cc(Cl)ccc2OC)C1 (configuration not stated) returned GLP-1R inv ag 10µM, GLP1R ag inactive, ATXN2 expr inh inactive, TGFb SMAD3 inh inactive, HepG2 tox inactive and S2 tox inactive.
COc1cc(/C=C2\C(=O)NC(=O)N(c3ccccc3)C2=O)cc(OC)c1OC was read as GLP-1R inv ag inactive, GLP1R ag inactive, ATXN2 expr inh inactive, TGFb SMAD3 inh inactive, HepG2 tox inactive and S2 tox inactive.
Screening COc1cc2c3cc1Oc1cc(ccc1O)C[C@@H]1c4c(cc(OC)c(O)c4Oc4ccc(cc4)C[C@H]3N(C)CC2)CCN1C returned GLP-1R inv ag inactive, GLP1R ag inactive, ATXN2 expr inh inconclusive, TGFb SMAD3 inh inactive, HepG2 tox inactive and S2 tox 4µM.
`CC(O)(c1ccncc1)c1nc(-c2cccc(C(F)(F)F)c2)cs1` (configuration not stated) gave GLP-1R inv ag inconclusive, GLP1R ag inactive, ATXN2 expr inh inactive, TGFb SMAD3 inh inactive, HepG2 tox inactive and S2 tox inactive.
O=C1NC2C(=CC(O)C(O)C2O)c2cc3c(cc21)OCO3 (configuration not stated) was read as GLP-1R inv ag inconclusive, GLP1R ag inactive, ATXN2 expr inh 0.947µM, TGFb SMAD3 inh inconclusive, HepG2 tox inactive and S2 tox inconclusive.
`O=[N+]([O-])C(Br)(CO)CO` gave GLP1R ag inactive.
For Cc1c(C(=O)NCc2nccs2)cnn1-c1ncc2c(n1)-c1ccccc1CC2 the results were S2 tox inactive.
O=C(CCl)c1ccc(Oc2ccc(C(=O)CCl)cc2)cc1 was read as GLP1R ag inactive.
For N=C(N)c1c(O)n(C2CCCCC2)c(=O)n(C2CCCCC2)c1=O the results were GLP-1R inv ag 4.47µM, GLP1R ag inactive, ATXN2 expr inh inactive, TGFb SMAD3 inh inconclusive, HepG2 tox inactive and S2 tox inconclusive.
Cc1ccc(/C(CSc2nccn2-c2ncc(C(F)(F)F)cc2Cl)=N\O)cc1 was read as GLP-1R inv ag 3.5µM, GLP1R ag inactive, ATXN2 expr inh inactive, TGFb SMAD3 inh inconclusive, HepG2 tox inactive and S2 tox inactive.
`O=[N+]([O-])c1ccc(C(c2ccc([N+](=O)[O-])cc2)c2ccc([N+](=O)[O-])cc2)cc1` gave GLP-1R inv ag inconclusive, GLP1R ag inactive, ATXN2 expr inh 32µM, TGFb SMAD3 inh inconclusive, HepG2 tox inactive and S2 tox inconclusive.
`CN(C)C(=O)Oc1ccc(C(=O)c2ccccc2)cc1` gave GLP-1R inv ag inactive, GLP1R ag inactive, ATXN2 expr inh inactive, TGFb SMAD3 inh inactive, HepG2 tox inactive and S2 tox inactive.
Screening CCC(=O)c1cn(Cc2ccccc2C#N)c2ccccc12 returned GLP-1R inv ag 10µM, GLP1R ag inactive, ATXN2 expr inh inactive, TGFb SMAD3 inh inactive, HepG2 tox inactive and S2 tox inactive.
For COc1ccc(CN2Cc3cnnn3-c3ccccc3C2c2ccccc2)cc1 (configuration not stated) the results were GLP-1R inv ag inconclusive, GLP1R ag inactive, ATXN2 expr inh inactive, TGFb SMAD3 inh inactive, HepG2 tox inactive and S2 tox inactive.
`C[C@H]1O[C@@H](OC2CC[C@]3(C=O)[C@H]4CC[C@]5(C)[C@@H](C6=CC(=O)OC6)CC[C@]5(O)[C@@H]4CC[C@]3(O)C2)CC2OC(C)(C)OC21` (some centres not stated) gave GLP-1R inv ag inconclusive, GLP1R ag inactive, TGFb SMAD3 inh 2µM, HepG2 tox inactive and S2 tox inconclusive.
For O=C1/C(=C/c2ccccc2)C[C@@]2(O)[C@H]3Cc4ccc(O)c5c4[C@@]2(CCN3CC2CC2)C1O5 (some centres not stated) the results were GLP-1R inv ag inconclusive, GLP1R ag inactive, ATXN2 expr inh 3.55µM, TGFb SMAD3 inh 5.62µM, HepG2 tox 10µM and S2 tox 7.08µM.
Screening C[C@H]1[C@@H](O)[C@@H](C)/C=C\C=CCC\C=C/C=C\C=C/C=C[C@@H](O[C@H]2O[C@@H](C)[C@@H](O)[C@@H](N)[C@@H]2O)C[C@@H]2O[C@@](O)(C[C@@H](O)[C@H]2C(=O)O)C[C@@H](O)[C@@H](O)CC[C@@H](O)C[C@@H](O)C[C@@H](O)CC(=O)O[C@H]1C returned S2 tox inactive.
Screening CCCCCCCCCC(CC)c1ccc(S(=O)(=O)O)cc1 (configuration not stated) returned GLP1R ag inactive, ATXN2 expr inh inactive and S2 tox 32µM.
COc1ccc(CN2Cc3cnnn3-c3ccccc3C2C#N)cc1 (configuration not stated) was read as GLP-1R inv ag 2.8µM, GLP1R ag inactive, ATXN2 expr inh inconclusive, TGFb SMAD3 inh inconclusive and HepG2 tox 11µM.
Screening Cc1c(P(=S)(c2ccccc2)c2ccccc2)[n+]2ccccc2n1CCc1ccccc1 returned GLP1R ag inactive, ATXN2 expr inh inconclusive, TGFb SMAD3 inh inconclusive, HepG2 tox inactive and S2 tox inconclusive.
For CCCCCCCCCCCCCCCC[N+](C)(C)C the results were GLP-1R inv ag inconclusive, GLP1R ag inactive, ATXN2 expr inh 32µM!, TGFb SMAD3 inh inconclusive, HepG2 tox inactive and S2 tox inconclusive.
Cc1cccc(-n2c(/C=C/c3ccccc3O)nc3ccccc3c2=O)c1 was read as GLP-1R inv ag inconclusive, TGFb SMAD3 inh 11µM and HepG2 tox inactive.
CN(C)c1ccc(CNC(=O)Cn2c(=O)oc3cc(S(=O)(=O)N4CCCCCC4)ccc32)cc1 was read as GLP-1R inv ag inconclusive, TGFb SMAD3 inh inconclusive and HepG2 tox inactive.
Cc1ccc(N2CCN(C(=O)C3CCC(CNS(=O)(=O)c4ccc(Br)s4)CC3)CC2C)cc1 (configuration not stated) was read as GLP-1R inv ag inconclusive, ATXN2 expr inh inactive, TGFb SMAD3 inh inactive, HepG2 tox inactive and S2 tox inactive.
Screening COc1ccc2cc1Oc1ccc(cc1)C[C@H]1c3cc(c(OC)cc3CCN1C)Oc1c(OC)c(OC)cc3c1[C@H](C2)N(C)CC3 returned GLP-1R inv ag inconclusive, GLP1R ag inactive, ATXN2 expr inh inconclusive, TGFb SMAD3 inh inconclusive, HepG2 tox inactive and S2 tox 25µM.
`O=Cc1cn(Cc2ccc(F)cc2)c2ccccc12` gave GLP-1R inv ag inconclusive, GLP1R ag inactive, ATXN2 expr inh 14µM, TGFb SMAD3 inh 0.71µM, HepG2 tox inactive and S2 tox inactive.
